# In the library only some 6.1% were active in any assay of this set; here they are far more common.
# GBA activity: modulators of human glucocerebrosidase; 48,000 tested, 1.1% active; Potency, µM; purified enzyme, resorufin glucoside fluorescence (screen aimed at inhibitors), 20 min; P04062; in the data active = potency below about 15 µM; inconclusive = mostly about 16 µM to 33 µM;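 note: the screen sought inhibitors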
#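 Compounds titrated against 0.2 nM normal enzyme, 30 uM resorufin beta-D-glucopyranoside substrate, citrate/phosphate buffer with taurocholate and tween-20, pH 5.9. Reaction ran 20 min at room temperature; fluorescence (Ex 548/Em 600) gave AC50.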
# HEK293 cAMP ctrl: raises cAMP in parental HEK293 cells, TSHR agonist counter-screen. parental HEK293 CNG cAMP sensor, membrane potential fluorescence. Potency, µM (series often up to 57.1 µM), for the others: at the top dose activation, most hits filed as activators. 73,000 tested, 2.5% active. AID 938; note: % of control where 0% means no effect; nearly all actives have a fitted effect of over 55% in size
#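 Counterscreen for endogenous-receptor signalling: CNG-channel HEK 293 cells report cAMP rise by membrane depolarization. After 60 min dye equilibration with 100 uM RO 20-1724, compounds incubated 30 min before bottom-read fluorescence at 590 nm.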
# ERK AVP block: blocks ERK signaling stimulated by vasopressin; Potency, µM (doses to about 57.5 µM), for the others: top-dose activity, negative = inhibition, most hits filed as inhibitors; HEK293-V1b, vasopressin-stimulated pERK AlphaScreen; 72,000 tested, 0.99% active; AID 995; note: % is set by controls: 0 for no effect and ±100 for the full control effect; nearly all actives have a fitted effect of over 55% in size
#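 Phosphorylated ERK1/2 detected via AlphaScreen bead proximity in lysates of V1b-expressing HEK293 cells given 25 nM vasopressin for 5 min after 30 min compound exposure (37 °C). AC50 from Hill equation; basal DMSO 0%, vasopressin 100%.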
# FLuc inh: blocks Photinus pyralis firefly luciferase activity | Potency, µM (highest dose often 57.1 µM), for inactives: at the highest dose activity change, negative = inhibition, actives largely listed as inhibitors | 72,000 tested, 2.2% active | P08659 | purified firefly luciferase, luminescence, 8 min | AID 411; note: % is set by controls: 0 for no effect and ±100 for the full control effect; nearly all actives have a fitted effect of over 40% in size
# Target sequence (P08659 whole entry, looked up): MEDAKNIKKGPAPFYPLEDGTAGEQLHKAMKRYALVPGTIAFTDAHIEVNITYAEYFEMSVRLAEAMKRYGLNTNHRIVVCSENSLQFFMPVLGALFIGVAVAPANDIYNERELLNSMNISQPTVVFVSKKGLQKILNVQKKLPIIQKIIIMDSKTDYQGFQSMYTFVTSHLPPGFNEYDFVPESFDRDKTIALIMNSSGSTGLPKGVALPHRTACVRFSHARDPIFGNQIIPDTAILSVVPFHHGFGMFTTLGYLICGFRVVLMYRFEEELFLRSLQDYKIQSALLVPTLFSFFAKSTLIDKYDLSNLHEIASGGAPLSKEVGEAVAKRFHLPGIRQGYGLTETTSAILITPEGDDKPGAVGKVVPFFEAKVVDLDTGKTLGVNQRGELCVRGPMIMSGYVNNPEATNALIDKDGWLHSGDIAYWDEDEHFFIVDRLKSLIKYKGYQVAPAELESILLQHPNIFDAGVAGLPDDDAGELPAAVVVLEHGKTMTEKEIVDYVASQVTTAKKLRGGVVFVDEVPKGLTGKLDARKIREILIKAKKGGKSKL
#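 qHTS concentration-response profiling: light output of P. pyralis luciferase with luciferin and 10 uM ATP, imidazole buffer pH 7.2. Read by luminescence after 8-min room-temperature incubation.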
# TSHR ag: activates the human thyroid stimulating hormone receptor; AID 926; HEK293-CNG-TSHR cells (CNG channel as cAMP sensor), membrane potential dye, cAMP; P16473; 73,000 tested, 0.48% active; Potency, µM (titrated, usually from 57.1 µM), for inactives: at the top dose activation, hits mostly activators; active = well fitted activation curve with a large enough effect in the main read-out, with a control signal flat, not every such curve was filed as active; inconclusive = small, poorly fitted or top-dose-only effect, or a change in a side signal; inactive = no such curve, though single readings can be large or run the other way; % of control where 0% means no effect;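 note: the control signal comes from parental cells without the receptor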
#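 cAMP rise detected as CNG-channel membrane depolarization by fluorescent dye (emission 590 nm), 30 min after compound, following 60 min dye loading containing 100 uM RO 20-1724 at room temperature. Cells: TSHR/CNG HEK 293, with parental CNG HEK 293 as control.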
# PK Bst: pyruvate kinase (B. stearothermophilus) modulation; purified pyruvate kinase, luminescence ATP production; ribose 5-phosphate activator present at AC10; Potency, µM; 51,000 tested, 1.2% active; AID 361; in the data active = potency below about 11 µM; inconclusive = mostly about 12 µM to 25 µM;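 the screen sought inhibitors and activators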;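 note: scaled between full activation by ribose 5 phosphate and full inhibition by luteolin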
# Starred values were filed as active, the others as inactive; i = inactive; ? = inconclusive; · = no result shown; ! = a repeat was not active; [ ] = dose if it differs, or a comment. Unless noted, calls come from the whole dose curve; as a rule, active = well fitted curve in the direction sought with a large enough effect; inconclusive = small, poorly fitted or top-dose-only effect, or another doubt; inactive = no such curve, though single readings can be large; an effect the other way counts as inactive or inconclusive. Potency is the fitted concentration of half-maximal effect.
SMILES,GBA activity,HEK293 cAMP ctrl,ERK AVP block,FLuc inh,TSHR ag,PK Bst
CCOC(=O)c1c(C)[nH]c(C(=O)Nc2ccc3c(c2)OCO3)c1C,13*,-6%,21%,13µM*,-16%,i
COCc1nnc(NC(=O)c2ccc(NC(=O)C(C)C)cc2)s1,0.54*,-3%,?,-2%,-1%,>57
N#Cc1c(NC(=O)CSc2ncnc3c2cnn3-c2ccccc2Cl)sc2c1CCCC2,>77,6%,0%,3%,12%,>57
C=C(C)C(=O)OCC1CN2C(CCC(C)C2c2ccc(Br)cc2)C(=O)O1 (stereo not given),·,1.6µM*!,11%[11.5 µM],·,?,·
O=C(Nc1ccc2c(c1)OCO2)c1cccc2c1C(=O)N(Cc1cccnc1)C2,>77,-5%,4%,-19%,23%,·
O=C(NC1=NCCS1)c1cc2ccccc2o1,·,1%[11.4 µM],-8%,5µM*,·,·
O=C(N[C@@H](c1ccccc1)[C@@H]1C[C@H]1C(=O)NCc1ccccn1)OCc1ccccc1,·,12%,9%,·,16%,·
Cc1ccc(C)c2[nH]c(=O)c(CN(CCN3CCOCC3)Cc3nnnn3CC3CCCO3)cc12 (stereo not given),>77,?,9%,-2%,?,>57
c1ccc(CC2CCN(c3nc(N4CCOCC4)nc(N4CCOCC4)n3)CC2)cc1,>77,-1%,-4%,-9%,7.9µM*,>57
Cc1ccc(C(=O)Oc2ccc3c(c2)ncn3C)cc1,>77,14%,-22%,16µM*,-1%,?
COc1ccc(-c2cc(-c3cc(F)ccc3O)[nH]n2)cc1OC,>77,-7%,32µM*,13µM*,8%[11.4 µM],9.6*
CC(=O)Nc1ccccc1,·,-9%,19%,·,-3%,·
CCSc1nnc(C)n1-c1ccc(C(=O)O)cc1,>77,-2%,-13%,-1%,-10%,6.6*
COC(=O)C/C=C\[C@@H](C)[C@@H](/C=N\O[C@@H]1O[C@H](COC(C)=O)[C@H](OC(C)=O)[C@H](OC(C)=O)[C@H]1OC(C)=O)OC,·,5%[11.4 µM],17%[11.5 µM],0%[11.4 µM],20%[11.4 µM],·
CCN(CC)c1ccc(NC(=O)C(C)C)cc1,>77,-2%,4%,-1%,19%,>57
CCOC(=O)c1c(NC(=O)c2ccc(Cl)s2)sc(C)c1C,·,6%,·,0%,-4%,·
Cc1nc2nc(-c3cccs3)cn2nc1C,>77,-5%,-8%,20µM*,6%,·
COc1cccc(Cn2c(=O)c(C)nc3cnc(OC)nc32)c1,·,?,-1%,1%[11.4 µM],?,·
COc1ccccc1-c1ccc(Nc2cccc(C(C)=O)c2)nn1,>77,9%,-2%,20µM*,1%,>57
CCOc1ccc(C(=O)NCCn2cc(SCC(=O)Nc3cc(C)on3)c3ccccc32)cc1,·,-1%,2%,16µM*,2%,>57
C=C(C)CSc1nnc2n(C)c(=O)c3c4c(sc3n12)CCC4,·,·,·,1%[25.5 µM],·,>26
CCOC(=O)N/N=C1/C[C@@H](O)[C@@H](O)[C@@H]2[C@@H]3C(=O)N(C4CCCCC4)C(=O)[C@H]3CC[C@H]12,·,1%[11.4 µM],15%[11.5 µM],-1%[11.4 µM],-2%[11.4 µM],·
CCC(=O)Nc1ccc2c(c1)nc1n2CCSC1,>77,-5%,-5%,-7%,6%,>57
Cc1ccc(C)c2[nH]c(=O)c(CN(Cc3nnnn3C3CCCCC3)CC3CCCO3)cc12 (stereo not given),>77,25µM*,-8%,3%,?,>57
c1ccc2c(c1)nnn1c3ccccc3nc21,·,11%,-19%,13µM*,2%,·
SMILES,GBA activity,HEK293 cAMP ctrl,ERK AVP block,FLuc inh,TSHR ag,PK Bst
OC(COc1ccc2cc(Br)ccc2c1)CN1CCCC1 (stereo not given),>77,14%,-19%,?,4%,·
C=Cc1ccccc1Cl,·,13%,20%,·,3%,·
COc1ccc(-c2noc(CSc3nc(N)c(-c4ccccc4)c(=O)[nH]3)n2)cc1,>77,14%,13µM*,-5%,·,>57
CCN(CC)c1ccc(NC(=O)c2ccco2)cc1,>77,13%,-26%,10µM*,-7%,?
CN(C)CC(C)(C)CN1c2ccccc2Sc2ccccc21,·,10%[11.4 µM],15%[11.5 µM],3%[11.4 µM],2%[11.4 µM],·
N#Cc1cccc(-c2nc3cnc(N4CCOCC4)nc3n(C[C@H]3CCCO3)c2=O)c1,·,?,-27%,0%[11.4 µM],?,·

# Assay outcomes (PubChem)
